The source of these data is PubChem BioAssay (NCI).

Assay [1] can be described thus: NCI Yeast Anticancer Drug Screen. Data for the rad50 strain (AID 155).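 Note: 0% = growth of vehicle-only cultures of the same strain.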 The settings on record: S. cerevisiae rad50 strain growth inhibition; at 50.0 µM; hits give high values. The gist of the method: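 Cells are treated with compound, grown, and their growth is then scored against vehicle-only cultures of the same repair-deficient yeast strain.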
Assay [2] can be described thus: NCI Yeast Anticancer Drug Screen. Data for the mec2-1 strain (AID 157). Particulars: S. cerevisiae mec2-1 strain, at 50.0 µM, hits give high values. The gist of the method: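 mec2-1 yeast strain, carrying an alteration in DNA damage repair or cell cycle control, was exposed to compounds; growth inhibition was measured relative to vehicle-treated controls.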
Assay [3] in a line: NCI Yeast Anticancer Drug Screen. Data for the sgs1 mgt1 strain (AID 161).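 Note: 0% = growth of cultures given vehicle only.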 Particulars: S. cerevisiae sgs1 mgt1 strain, at 50.0 µM, hits give high values. The gist of the method:
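This yeast growth screen uses a strain with defined DNA-repair lesions; compound-treated growth is compared with vehicle-treated growth.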

Assay [4] can be described thus: NCI Yeast Anticancer Drug Screen. Data for the cln2 rad14 strain (AID 165).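 Note: 0% = growth equal to vehicle treated cultures.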 The settings on record: S. cerevisiae cln2 rad14 strain, at 50.0 µM, hits give high values. Summed up:
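Yeast carrying cln2 and rad14 alterations (cell cycle control and DNA damage repair) were exposed to compounds. Growth inhibition was measured against vehicle-treated controls.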

Assay [5] in a line: NCI Yeast Anticancer Drug Screen. Data for the bub3 strain (AID 167). Particulars: S. cerevisiae bub3 mutant strain, at 50.0 µM, hits give high values. Summed up:
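Part of a panel of yeast mutants defective in DNA damage repair or cell cycle regulation. Each strain is grown with compound, and inhibition is calculated relative to solvent-treated cultures.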

Assay [6] in a line: NCI Yeast Anticancer Drug Screen. Data for the mlh1 rad18 strain (AID 175). The settings on record: S. cerevisiae mlh1 rad18 strain growth inhibition; at 50.0 µM; hits give high values. Summed up: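 Growth inhibition of the yeast strain was measured after compound exposure and expressed relative to vehicle-treated controls. The strain carries defined defects in DNA damage repair.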

The panel holds about 79,000 compounds, 15% with a hit somewhere; the sample as a whole holds those more often. A number with no mark means an inactive call. Activity calls are given as the source filed them. Cut-off read from the data, not from the text of the source: active = growth inhibition above about 70%; inactive = the rest.

With `O=c1[nH]c(=O)c2[nH]c(N=Nc3ccc(N(CCCl)CCCl)cc3)nc2[nH]1`, the growth inhibition in assay [1] was 20.9%; in assay [2], 6.1%; in assay [3], 34.6%; in assay [4], 38.1%; in assay [5] it was 10.7%; in assay [6] it was 17.6%.

As to `CC(C)COP(=O)(Cc1ccccc1)OCC(C)C`, the growth inhibition is 8.85% in assay [1]; 5.65% in assay [2]; -0.5% in assay [3]; 11.8% in assay [4]; 5% in assay [5]; -6.2% in assay [6].

Consider `N#CC(C#N)=Cc1ccccc1[N+](=O)[O-]`, for which the growth inhibition is 41.9% in assay [1]; 17.2% in assay [2]; 8.3% in assay [3]; 25.6% in assay [4]; 39.8% in assay [5]; 29.7% in assay [6].

For `CCN(CC)C(=S)Cl`, the growth inhibition is -35.4% in assay [1]; -29.4% in assay [2]; -0.5% in assay [3]; -2.15% in assay [4]; 19.1% in assay [5]; -24.5% in assay [6].

Take `N#CNC(N)=S`: the growth inhibition in assay [1] is -13.8%; in assay [2], -10.3%; in assay [3], -10.3%; in assay [4] it was -8.7%; in assay [5], -14.3%; in assay [6] it was -8.35%.

Turning to `CC12CCC3C(CC(N4CC4)C4(O)CC(O)CCC34C)C1CCC2=O` (stereo unspecified), the growth inhibition in assay [1] was 15.6%; in assay [2], -10.2%; in assay [3] it was -3.85%; in assay [4] it was 14.8%; in assay [5], -8%; in assay [6] it was -8%.

Turning to `PCc1ccccc1.[Cl][Hg][Cl]`, the growth inhibition in assay [1] was -34.7%; in assay [2] it was 12.7%; in assay [3], 14.2%; in assay [4], -59.4%; in assay [5], -6%; in assay [6] it was 12.6%.

Regarding `O=S(=O)(C(Cl)Cl)C(Cl)(Cl)S(=O)(=O)C(Cl)Cl`, the growth inhibition in assay [1] was -11.4%; in assay [2], -53%; in assay [3], 5.8%; in assay [4] it was -40.2%; in assay [5] it was 5.1%; in assay [6] it was 13.1%.

Take `N#CN=C(N)NC#N`: the growth inhibition in assay [1] is 24.1%; in assay [2], 12.9%; in assay [3], 7.3%; in assay [4], 0.55%; in assay [5] it was 13.8%; in assay [6] it was 17.1%.

Regarding `O=C1NC(=O)C(CCO)(c2ccccc2)C(=O)N1`, the growth inhibition in assay [1] was -21.6%; in assay [2], -13%; in assay [3] it was -4.4%; in assay [4], -6.25%; in assay [5] it was -11.7%; in assay [6] it was -4.15%.

For the compound `c1ccc(N2CCNCC2)cc1`, the growth inhibition in assay [1] is -11.3%; in assay [2], 4.45%; in assay [3], -27.2%; in assay [4], -28.6%; in assay [5], -0.8%; in assay [6] it was -1.5%.

Take `C=CCP(c1ccccc1)c1ccccc1`: the growth inhibition in assay [1] is -2%; in assay [2], -3.75%; in assay [3] it was -8.65%; in assay [4] it was 8%; in assay [5], 9.1%; in assay [6] it was -13.5%.

Consider `CCC[CH2][Sn]1([CH2]CCC)[O]CC2(CCCCC2)C[O]1`, for which the growth inhibition in assay [1] is 99.6% (active); in assay [2], 99.8% (active); in assay [3], 99.2% (active); in assay [4] it was 99.5% (active); in assay [5], 99.7% (active); in assay [6], 99.6% (active).

As to `CC(=[N-])CC(C)=O.CC(=[N-])CC(C)=O.[Cu+2]`, the growth inhibition in assay [1] was 14.9%; in assay [2] it was 14.5%; in assay [3], 10.8%; in assay [4] it was -18.3%; in assay [5], -4.4%; in assay [6] it was 8.2%.

With `C=[CH][Sn]([Cl])([Cl])[CH]=C.CN(C)P(=O)(N(C)C)N(C)C`, the growth inhibition was 28.5% in assay [1]; 32.5% in assay [2]; 44.4% in assay [3]; 28.1% in assay [4]; 53.3% in assay [5]; 54.1% in assay [6].

Regarding `O=[N+]([O-])c1ccc(SSC(Cl)(Cl)Cl)cc1`, the growth inhibition in assay [1] is 33%; in assay [2] it was 94.2% (active); in assay [3], 93.5% (active); in assay [4], 13.4%; in assay [5], 78.5% (active); in assay [6], 84.4% (active).

`CC(C)CC1N=C(NN=C(CCl)CCl)SP1(=O)NCCCCCCNP1(=O)SC(NN=C(CCl)CCl)=NC1CC(C)C` (stereo unspecified): the growth inhibition in assay [1] was 2.95%; in assay [2], 12.1%; in assay [3], 11.4%; in assay [4], -11.7%; in assay [5] it was 15.9%; in assay [6], 13.8%.

In the case of `CN(C)c1ccc(C(c2c(O)c3ccc(O)cc3oc2=O)c2c(O)c3ccc(O)cc3oc2=O)cc1`, the growth inhibition was 8.4% in assay [1]; 7.75% in assay [2]; 22.2% in assay [3]; 32.7% in assay [4]; 3.9% in assay [5]; 11.4% in assay [6].

Consider `CCC[As](=O)(O)Cc1ccccc1C`, for which the growth inhibition in assay [1] was 4.3%; in assay [2], -5.4%; in assay [3], 7.8%; in assay [4] it was -1.3%; in assay [5], 18%; in assay [6], 22.1%.

In the case of `CC1(c2ccccc2)CC12C(=O)NC(=O)NC2=O` (stereo unspecified), the growth inhibition in assay [1] is -69.1%; in assay [2], -22.6%; in assay [3], -18.9%; in assay [4], -8.75%; in assay [5], -27.7%; in assay [6], -20.9%.

Take `c1cc2c(cc1NC1=NCCO1)OCO2`: the growth inhibition in assay [1] is -23.2%; in assay [2] it was -18.8%; in assay [3] it was -3.65%; in assay [4], 0.7%; in assay [5], -13.8%; in assay [6], -25.2%.
